Source: PubChem BioAssay (NCATS)
Inconclusive results are not listed. Activity calls are given as the source filed them. Unless noted, the call rests on the fitted dose curve; in most records, active means well fitted curve in the direction sought with a large enough effect; inconclusive means small, poorly fitted or top-dose-only effect, or another doubt; inactive means no such curve, though single readings can be large; an effect the other way counts as inactive or inconclusive.

Legend:
[1] = target: T1, Tyrosine-protein phosphatase non-receptor type substrate 1 (Homo sapiens) + Leukocyte surface antigen CD47 (Homo sapiens) (UniProt P78324+Q08722); assay: CD47-SIRPalpha protein protein interaction - LANCE assay qHTS validation (AID 1347057; active means well fitted curve in the direction sought with a large enough effect in the signal ratio, with a control signal flat, not every such curve was filed as active; the % refers to the signal ratio; further: 0% is about no effect)
In short: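 First, His-tagged CD47 and Eu-labelled anti-His antibody met the compound for 30 min; next, site-specifically biotinylated SIRPalpha was added for 30 min; finally streptavidin-APC was added before reading the TR-FRET ratio.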

[2] = target: T1, Tyrosine-protein phosphatase non-receptor type substrate 1 (Homo sapiens) + Leukocyte surface antigen CD47 (Homo sapiens); assay: CD47-SIRPalpha protein protein interaction - HTRF assay qHTS validation (AID 1347058; active means well fitted curve in the direction sought with a large enough effect in the signal ratio, not every such curve was filed as active; the % refers to the signal ratio;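 further: recombinant soluble extracellular CD47 with His tag and biotinylated SIRPalpha domains; 0% is about no effect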)
In short: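 TR-FRET read (Ch1/Ch2 ratio) of soluble extracellular CD47 and Avi-biotinylated SIRPalpha domains in PBS pH 7.4 with 0.05% IGEPAL; 7-point compound titration. Sequential 30 min room-temperature steps; non-biotinylated SIRPalpha as control inhibitor.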

[3] = target: T1, Tyrosine-protein phosphatase non-receptor type substrate 1 (Homo sapiens) + Leukocyte surface antigen CD47 (Homo sapiens); assay: CD47-SIRPalpha protein protein interaction - Alpha assay qHTS validation (AID 1347059);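 further: bead proximity luminescence from CD47 binding SIRPalpha after compound preincubation with SIRPalpha; on the % scale 0 is the no-effect control and ±100 the full control effect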
In short: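 Binding is measured by AlphaScreen proximity: Ni-NTA acceptor beads capture His-CD47, streptavidin donor beads capture biotin-SIRPalpha. Each of three additions (SIRPalpha with compound, CD47, beads) incubates 30 min at room temperature protected from light.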

[4] = target: Parathyroid hormone/parathyroid hormone-related peptide receptor (Homo sapiens) (UniProt Q03431); assay: qHTS for PTHR1 Agonists: Optimization Screen against the NCGC LOPAC library (AID 1347079);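 further: GloSensor cAMP luminescence in HEK-293 GP2 cells expressing human PTHR1 with IBMX; 0% is about no effect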
In short: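 Agonist readout: GloSensor cAMP luminescence, read after 15 min at room temperature. HEK-293-derived GP2 line carries PTHR1; compounds tested as a titration for 1 hr at 37C in presence of IBMX. M-PTH (1-15) served as control.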

[5] = target: N-terminal Xaa-Pro-Lys N-methyltransferase 1 (Homo sapiens) (UniProt Q9BV86); assay: qHTS Assay for Inhibitors of N-terminal methyltransferase 1 (NTMT1): LOPAC validation of the NTMT1 SAHH-coupled ThioGlo3 Assay (AID 1347143);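 further: SAH from peptide methylation measured as thiol fluorescence via SAHH coupling and ThioGlo3; nearly all actives have a fitted effect of over 70% in size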; further: potency means the concentration at half of the fitted maximal effect; on activity change, negative = inhibition: on the % scale 0 is the no-effect control and ±100 the full control effect
In short: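 Inhibition of NTMT1 methylation of peptide SPKRIA is followed by converting SAH with SAHH and labelling the released thiol with ThioGlo3. Plates are read at 340/450nm before and 30 min after reagent addition, both at room temperature.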

[6] = system: Zika virus NS2B-NS3 protease (unlinked); assay: Optimization of GU AMC qHTS for Zika virus inhibitors: Unlinked NS2B-NS3 protease assay (AID 1347151); further: nearly all actives have a fitted effect of over 80% in size; further: potency means the concentration at half of the fitted maximal effect;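 on activity change, negative = inhibition: 0% = no-inhibitor control and -100% = no-enzyme control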
In short: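 Fluorescence gain (340/450 nm) over 15 min at room temperature, ~20% conversion, gave percent inhibition fitted to a 4-parameter Hill equation; enzyme was unlinked NS2B-NS3 (25 nM final), pH 8.0 Tris buffer.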

[7] = NS1 protein of Zika virus - qHTS assay to identify small molecule inhibitors in human HEK 293 cells (AID 1347053);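 further: plate controls were infected untreated cells for no effect and uninfected cells for full effect; nearly all actives have a fitted effect of over 55% in size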
In short: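 Inhibition of NS1 expression was scored in HEK 293 cells given compound 1 h ahead of MR766 virus (MOI = 0.5). Following 24 h at 37 C, two anti-NS1 antibodies generated a TR-FRET signal, scaled between uninfected and infected controls.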

[8] = system: Zika virus NS2B-NS3 protease; assay: Primary screen GU AMC qHTS for Zika virus inhibitors (AID 1347154); further: nearly all actives have a fitted effect of over 70% in size; further: potency means the concentration at half of the fitted maximal effect;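 on activity change, negative = inhibition: 0% = no-inhibitor control and -100% = no-enzyme control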
In short: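 Fluorogenic AMC-substrate cleavage by noncovalent NS2B-NS3 protease complex (25 nM, pH 8.0 Tris buffer with Tween 20) followed for 15 minutes at room temperature (~20% conversion). Percent inhibition from ex340/em450 signal change, fitted by 4-parameter Hill equation.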

[9] = Confirmatory screen GU Rhodamine qHTS for Zika virus inhibitors qHTS (AID 1347157); further: potency means the concentration at half of the fitted maximal effect; nearly all actives have a fitted effect of over 70% in size
In short: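 In dose–response format, inhibition of unlinked protease (25 nM) was measured with 1.5 microM bis-peptide Rhodamine110 substrate. Aprotinin served as the intraplate control.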

[10] = ZIKV-mCherry secondary qHTS for Zika virus inhibitors (AID 1347158); further: top concentration of the series differs between compounds
In short: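 Vero, 5,000 cells/well, o/n 37 °C; cpd pin-transferred in DMSO; ZIKV-mCherry MOI 1, 48-72 h 37 °C; 32% PFA stock fix, Hoechst; imaged 10x DAPI/mCherry; mCherry+ threshold 450 RFU; % infection.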

[11] = system: Zika virus NS2B-NS3 protease (linked); assay: 384 well plate NINDS AMC confirmatory qHTS for Zika virus inhibitors (AID 1347163); further: potency means the concentration at half of the fitted maximal effect; nearly all actives have a fitted effect of over 50% in size
In short: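 Linked NS2B-NS3 protease (final 5 nM, 30 nM or 60 nM) was preincubated with compounds (final up to 1 mM) for ~15 minutes. Ac-VKTGKR-AMC substrate (final 30 microM) then reacted for 25 minutes at room temperature in the dark. Fluorescence (ex 355/em 460 nm) was normalized to no-enzyme and no-inhibitor controls.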

[12] = system: Zika virus NS2B-NS3 protease (linked construct); assay: 384 well plate NINDS Rhodamine confirmatory qHTS for Zika virus inhibitors (AID 1347164);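 further: fluorescence from protease cleavage of Ac-LKRR-rhodamine 110 substrate; nearly all actives have a fitted effect of over 65% in size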; further: potency means the concentration at half of the fitted maximal effect;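 on activity change, negative = inhibition: top concentration of the series differs between compounds; plate controls were no-inhibitor control for no effect and no-enzyme control for full effect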
In short: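 Fluorescence at 485/538 nm was measured 25 minutes after adding 10 microM Ac-LKRR-Rd substrate, in the dark at room temperature. The protease (5, 30 or 60 nM final) had been preincubated ~15 minutes with compound; aprotinin as control.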

[13] = target: Lysine-specific demethylase 5B (Homo sapiens) (UniProt Q9UGL1); assay: Optimization screen for KDM5B Histone Demethylases FDH coupled qHTS against the LOPAC library (AID 1347166); conditions: KDM5B demethylation, FDH-coupled NADH fluorescence (FDH is formaldehyde dehydrogenase); at 57.5 µM (top of the series); further: 0% is about no effect
In short: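 KDM5BDeltaAP (200nM final) preincubated 10 min with compound, then 12.5uM H3K4Me3, 25uM a-ketoglutarate, ascorbate, Fe(II), NAD+ and FDH added; 50mM HEPES pH 7.5, 0.01% Tween-20. NADH fluorescence (340/450 nm) change over 30 min, room temperature.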

[14] = Tertiary RLuc qRT-PCR qHTS assay for Zika virus inhibitors (AID 1347169); further: top concentration of the series differs between compounds; on the % scale 0 is the no-effect control and ±100 the full control effect; nearly all actives have a fitted effect of over 55% in size
In short: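 Orthogonal cell-based readout: luminescence measured 1-1.5 hrs after adding live-cell Renilla substrate to Vero cells that had been infected with ZIKV-RLuc (MOI 1-2) post-compound, incubated 48-72 hrs at 37 degrees C.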

[15] = system: Zika virus NS2B-NS3 protease (unlinked complex); assay: Confirmatory screen GU AMC qHTS for Zika virus inhibitors (AID 1347153);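 further: percent inhibition with 0% = no inhibitor control and 100% = no enzyme control; nearly all actives have a fitted effect of over 70% in size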
In short: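 Compounds were preincubated 15 min at room temperature with 25 nM noncovalent NS2B-NS3 protease at pH 8.0; AMC substrate added at 10 microM and 15-min fluorescence gain (340/450 nm) converted to percent inhibition, fitted 4-parameter.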

[16] = HepG2 cells viability qHTS for Zika virus inhibitors (AID 1347168); further: on the % scale 0 is the no-effect control and ±100 the full control effect
In short: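 Compounds were tested in concentration series on cells grown in DMEM containing 4% FBS. After 24 to 48 hours, cellular ATP was measured by luminescence with CellTiter Glo.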

[17] = Confirmatory screen NINDS Rhodamine qHTS for Zika virus inhibitors (AID 1347161); further: potency means the concentration at half of the fitted maximal effect; nearly all actives have a fitted effect of over 60% in size
In short: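 Purified NS2B-NS3 protease with the NS2B hydrophilic domain joined by a flexible linker (25 nM) in 10 mM Tris-HCl pH 8.0, 0.01% Tween 20, preincubated 15 min at RT with compound; Rhodamine110 peptide substrate 1.5 µM; fluorescence change over 15 min; 4-parameter Hill fit.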

Sequence of Lysine-specific demethylase 5B (Homo sapiens) (Q9UGL1 whole entry, looked up): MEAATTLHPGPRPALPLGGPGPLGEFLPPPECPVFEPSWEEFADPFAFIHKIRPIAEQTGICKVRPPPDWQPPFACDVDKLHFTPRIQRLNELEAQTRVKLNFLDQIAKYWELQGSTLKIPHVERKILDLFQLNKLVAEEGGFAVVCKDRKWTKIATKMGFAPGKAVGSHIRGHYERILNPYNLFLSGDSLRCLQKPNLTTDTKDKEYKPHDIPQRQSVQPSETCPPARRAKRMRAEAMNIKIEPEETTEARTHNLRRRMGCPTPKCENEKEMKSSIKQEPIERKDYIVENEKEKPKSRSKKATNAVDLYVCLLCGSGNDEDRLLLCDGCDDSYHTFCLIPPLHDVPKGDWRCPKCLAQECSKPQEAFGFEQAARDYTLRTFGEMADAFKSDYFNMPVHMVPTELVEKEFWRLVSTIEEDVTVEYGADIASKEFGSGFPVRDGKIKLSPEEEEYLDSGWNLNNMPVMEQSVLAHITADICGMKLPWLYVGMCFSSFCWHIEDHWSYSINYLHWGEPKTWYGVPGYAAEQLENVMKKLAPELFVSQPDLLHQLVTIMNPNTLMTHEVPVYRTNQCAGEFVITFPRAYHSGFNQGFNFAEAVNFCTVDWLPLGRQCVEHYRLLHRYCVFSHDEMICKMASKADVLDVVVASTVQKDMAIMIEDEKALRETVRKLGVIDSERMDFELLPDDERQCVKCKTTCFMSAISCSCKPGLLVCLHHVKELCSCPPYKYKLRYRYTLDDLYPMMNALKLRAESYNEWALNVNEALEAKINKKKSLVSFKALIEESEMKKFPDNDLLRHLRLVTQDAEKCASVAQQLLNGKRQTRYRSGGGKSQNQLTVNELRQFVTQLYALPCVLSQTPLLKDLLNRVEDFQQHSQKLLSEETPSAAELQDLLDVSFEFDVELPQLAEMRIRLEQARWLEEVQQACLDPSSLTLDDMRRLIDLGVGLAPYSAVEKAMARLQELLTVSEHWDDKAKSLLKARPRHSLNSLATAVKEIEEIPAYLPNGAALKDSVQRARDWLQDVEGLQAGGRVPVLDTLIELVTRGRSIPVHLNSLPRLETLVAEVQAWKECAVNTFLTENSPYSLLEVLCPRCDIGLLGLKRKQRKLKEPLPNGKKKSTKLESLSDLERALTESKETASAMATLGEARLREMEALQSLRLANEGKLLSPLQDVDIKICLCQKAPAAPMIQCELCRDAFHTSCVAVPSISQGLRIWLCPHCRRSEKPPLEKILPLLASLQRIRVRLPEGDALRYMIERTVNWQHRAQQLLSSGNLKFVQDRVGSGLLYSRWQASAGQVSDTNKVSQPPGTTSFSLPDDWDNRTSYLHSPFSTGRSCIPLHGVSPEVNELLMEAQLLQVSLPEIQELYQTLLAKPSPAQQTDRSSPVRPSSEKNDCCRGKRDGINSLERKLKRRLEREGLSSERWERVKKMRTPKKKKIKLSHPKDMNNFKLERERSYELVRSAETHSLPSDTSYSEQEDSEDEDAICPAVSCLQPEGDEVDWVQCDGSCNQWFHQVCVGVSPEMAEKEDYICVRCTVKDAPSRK
T1 sequence (P78324 whole entry, looked up): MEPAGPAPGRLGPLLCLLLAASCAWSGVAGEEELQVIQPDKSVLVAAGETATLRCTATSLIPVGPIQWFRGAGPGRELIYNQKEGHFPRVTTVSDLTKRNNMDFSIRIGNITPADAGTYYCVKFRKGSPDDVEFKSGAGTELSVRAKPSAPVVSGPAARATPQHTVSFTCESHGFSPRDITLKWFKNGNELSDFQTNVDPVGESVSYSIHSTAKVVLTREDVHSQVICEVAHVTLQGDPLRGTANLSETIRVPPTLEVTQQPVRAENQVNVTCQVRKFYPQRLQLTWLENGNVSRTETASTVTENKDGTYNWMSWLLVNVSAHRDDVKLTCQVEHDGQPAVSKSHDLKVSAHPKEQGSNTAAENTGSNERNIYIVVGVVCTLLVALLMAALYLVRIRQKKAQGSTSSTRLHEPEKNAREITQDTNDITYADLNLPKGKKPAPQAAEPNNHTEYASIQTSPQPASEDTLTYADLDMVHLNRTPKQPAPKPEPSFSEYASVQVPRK
T1 sequence (Q08722 whole entry, looked up): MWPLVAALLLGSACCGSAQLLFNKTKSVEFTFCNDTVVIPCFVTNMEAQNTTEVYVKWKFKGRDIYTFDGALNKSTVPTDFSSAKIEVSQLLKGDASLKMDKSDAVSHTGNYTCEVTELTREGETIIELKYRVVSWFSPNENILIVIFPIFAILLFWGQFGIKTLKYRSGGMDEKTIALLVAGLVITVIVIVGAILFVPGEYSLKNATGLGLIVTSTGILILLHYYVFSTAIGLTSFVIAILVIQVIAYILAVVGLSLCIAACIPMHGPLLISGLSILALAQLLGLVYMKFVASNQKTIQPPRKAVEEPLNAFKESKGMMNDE
Sequence of Parathyroid hormone/parathyroid hormone-related peptide receptor (Homo sapiens) (Q03431 whole entry, looked up): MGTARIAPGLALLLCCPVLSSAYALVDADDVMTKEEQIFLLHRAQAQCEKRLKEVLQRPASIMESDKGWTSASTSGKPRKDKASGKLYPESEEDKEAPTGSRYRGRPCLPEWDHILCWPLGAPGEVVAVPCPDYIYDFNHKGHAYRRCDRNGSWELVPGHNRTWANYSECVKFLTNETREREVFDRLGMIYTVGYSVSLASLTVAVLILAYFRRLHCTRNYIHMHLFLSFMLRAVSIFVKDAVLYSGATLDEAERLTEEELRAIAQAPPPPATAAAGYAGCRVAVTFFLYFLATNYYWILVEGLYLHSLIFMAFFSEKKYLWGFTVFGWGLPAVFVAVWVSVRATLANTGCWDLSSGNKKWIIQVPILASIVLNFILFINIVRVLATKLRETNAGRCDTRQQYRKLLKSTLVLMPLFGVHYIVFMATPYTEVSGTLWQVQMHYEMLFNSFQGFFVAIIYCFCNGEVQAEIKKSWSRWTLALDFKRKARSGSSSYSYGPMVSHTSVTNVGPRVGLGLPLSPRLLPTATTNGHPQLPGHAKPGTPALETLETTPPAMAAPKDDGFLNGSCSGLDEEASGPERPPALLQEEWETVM
Sequence of N-terminal Xaa-Pro-Lys N-methyltransferase 1 (Homo sapiens) (Q9BV86 whole entry, looked up): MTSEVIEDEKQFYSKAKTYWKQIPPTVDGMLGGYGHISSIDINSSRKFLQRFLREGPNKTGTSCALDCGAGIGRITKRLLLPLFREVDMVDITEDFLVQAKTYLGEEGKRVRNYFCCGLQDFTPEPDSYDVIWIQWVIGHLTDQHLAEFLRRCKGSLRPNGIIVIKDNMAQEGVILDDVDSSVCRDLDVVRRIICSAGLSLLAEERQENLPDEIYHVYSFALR

N=C(N)c1ccccc1
inactive: Potency [1] | outcome [2] | Potency [3] | Potency [4] | Potency [5] | Potency [6]

Cc1nc(N=Nc2ccc(S(=O)(=O)O)cc2S(=O)(=O)O)c(COP(=O)(O)O)c(C=O)c1O
inactive: Potency [7] | Potency [3] | Potency [4] | Potency [5] | Potency [8] | Potency [10] | activity, negative = inhibition [13] -11.6% | activity change, negative = inhibition [14] 33.6% [at 5.25 µM]
active: Potency [9] 7.94 µM | Potency [11] 39.8 µM | Potency [12] 3.98 µM

CC(C)NC[C@H](O)COc1cccc2ccccc12
inactive: Potency [7] | outcome [2] | Potency [3] | Potency [4] | Potency [8] | activity, negative = inhibition [13] -12%

NCCCCN=C(N)N
inactive: Potency [1] | outcome [2] | Potency [3] | Potency [4] | Potency [5] | Potency [6] | Potency [8]

CCCn1c(=O)c2[nH]c(-c3ccc(S(=O)(=O)O)cc3)nc2n(CCC)c1=O
inactive: Potency [7] | Potency [3] | Potency [4] | Potency [5] | activity, negative = inhibition [13] 2090%

CCCn1c(=O)c(C)cn2nc(N)nc12
inactive: Potency [1] | outcome [2] | Potency [3] | Potency [4]
active: Potency [5] 39.8 µM | Potency [6] 29.9 µM | Potency [8] 26.7 µM | activity, negative = inhibition [13] -3980%

CC(O)C(O)[C@H]1CNc2nc(N)[nH]c(=O)c2N1 (stereo not given in full)
active: Potency [5] 28.2 µM | Potency [6] 26.7 µM
inactive: Potency [7] | Potency [4]

COc1ccccc1N1CCN(CCN(C(=O)c2ccc(F)cc2)c2ccccn2)CC1
inactive: Potency [7] | Potency [4] | Potency [5] | Potency [6]

C[C@H](O)C(=O)C1=Nc2c(nc(N)[nH]c2=O)NC1
inactive: Potency [7] | Potency [3] | Potency [4]
active: Potency [5] 44.7 µM | Potency [6] 23.8 µM

COc1ccccc1N1CCN(CCCCN2C(=O)c3ccccc3C2=O)CC1
inactive: Potency [1] | outcome [2] | Potency [3] | Potency [4] | Potency [5] | Potency [8]
active: Potency [6] 23.8 µM

O=c1cc(-c2ccccc2)[nH]c2nc(Cl)ccc12
inactive: Potency [7] | Potency [4]
active: Potency [5] 79.4 µM | Potency [6] 11.9 µM

CCC(=O)N1CCN(C(=O)c2ccccc2)CC1
inactive: Potency [1] | outcome [2] | Potency [3] | Potency [4] | Potency [5] | Potency [6] | activity, negative = inhibition [13] 3.19%

O=C(O)[C@H]1NCCC[C@H]1C(=O)O
inactive: Potency [7] | Potency [3] | Potency [4] | Potency [5] | Potency [6] | activity, negative = inhibition [13] -4.16%

CN(C)CCCc1cc(C(=O)Nc2ccc(-c3ccncc3)cc2)ccc1O
inactive: Potency [7] | outcome [2] | Potency [3] | Potency [4] | activity, negative = inhibition [13] -5.29%

NCC(O)c1ccc(O)c(O)c1 (stereo not given)
inactive: Potency [7] | outcome [2] | Potency [3] | Potency [4] | Potency [6]

CCCCCCCCCCCCCCCCCCOC[C@H](COP(=O)([O-])OCC[N+](C)(C)C)OC
inactive: Potency [1] | outcome [2] | Potency [3] | Potency [4] | Potency [5] | Potency [6] | activity change, negative = inhibition [8] 2.23% [at 6.83 µM] | activity, negative = inhibition [13] 1.42%

N[C@@H](CCC(=O)N[C@H](CSN=O)C(=O)NCC(=O)O)C(=O)O
inactive: Potency [1] | outcome [2] | Potency [3] | Potency [4] | Potency [5] | Potency [6] | activity, negative = inhibition [13] -9.68%

CCOC(=O)C12CC1/C(=N/O)c1ccccc1O2 (stereo not given)
inactive: Potency [1] | outcome [2] | Potency [3] | Potency [4] | Potency [5] | Potency [6] | activity, negative = inhibition [13] -9.53%

CN(C)S(=O)(=O)c1ccc2c(c1)/C(=C/c1cc3c([nH]1)CCCC3)C(=O)N2
inactive: Potency [7] | Potency [3] | Potency [4] | Potency [5] | activity, negative = inhibition [13] -8.97%

Cc1cccc(C(=O)NCN2CCN(c3ccccc3C#N)CC2)c1
inactive: Potency [7] | outcome [2] | Potency [3] | Potency [4] | Potency [15] | Potency [8] | outcome [16] | Potency [14]
active: Potency [6] 26.7 µM

O=c1[nH]c(=S)[nH]c(-c2ccccc2)c1Cc1c(O)ccc2ccccc12
active: Potency [5] 79.4 µM | Potency [6] 7.52 µM | Potency [17] 3.49 µM | Potency [12] 70.8 µM
inactive: Potency [7] | outcome [2] | Potency [4] | Potency [10] | outcome [16] | Potency [14]

N=C(N)SCCc1cnc[nH]1
inactive: Potency [7] | Potency [3] | Potency [4] | Potency [5] | Potency [6] | Potency [8] | activity, negative = inhibition [13] -14.3%

COC(=O)C1=C(C)NC(C)=C([N+](=O)[O-])C1c1ccccc1C(F)(F)F (stereo not given)
inactive: Potency [7] | Potency [3] | Potency [4] | Potency [5] | Potency [8]

CNc1ncnc2c1ncn2[C@H]1C[C@H](OP(=O)(O)O)[C@@H](COP(=O)(O)O)O1
inactive: Potency [1] | outcome [2] | Potency [3] | Potency [4] | Potency [5] | Potency [6] | activity, negative = inhibition [13] -15.5%

CSC(=N)N
inactive: Potency [1] | outcome [2] | Potency [3] | Potency [4] | Potency [5] | Potency [6] | Potency [8] | activity, negative = inhibition [13] -3.96%

O=C1NC(=O)c2cc(Nc3ccccc3)c(Nc3ccccc3)cc21
inactive: Potency [7] | Potency [3] | Potency [4] | Potency [10] | Potency [12] | activity, negative = inhibition [13] -17.6% | outcome [16]
active: Potency [11] 12.6 µM

COc1ccc2c(c1)c(CC(=O)O)c(C)n2C(=O)c1ccccc1
inactive: Potency [1] | outcome [2] | Potency [3] | Potency [4] | Potency [5] | activity, negative = inhibition [13] 5.12%

Brc1c(Br)c(Br)c2[nH]cnc2c1Br
inactive: Potency [1] | outcome [2] | Potency [3] | Potency [4] | activity, negative = inhibition [13] 0.346%
active: Potency [5] 50.1 µM

CCCCOC(=O)NS(=O)(=O)c1sc(CC(C)C)cc1-c1ccc(Cn2c(CC)nc3c(C)cc(C)nc32)cc1
inactive: Potency [1] | outcome [2] | Potency [3] | Potency [4] | Potency [5] | Potency [6] | activity, negative = inhibition [13] -19.3%

O=C(N[C@@H](Cc1ccccc1)C(=O)CCl)OCc1ccccc1
inactive: Potency [1] | outcome [2] | Potency [3] | Potency [4] | Potency [6]

CN1Cc2sccc2C(c2ccc(O)c(O)c2)C1 (stereo not given)
inactive: Potency [1] | Potency [3] | Potency [4] | Potency [6]
active: Potency [5] 39.8 µM
